One may read the inhibition as the drop in the measured response relative to a control, in per cent.

This experiment concerns the target Glucose transporter (Leishmania mexicana) (UniProt O61059). In words: ST_JUDE_LEISH: Cytotoxicity at 2uM final concentration against transgenic Leishmania Mexicana promastigotes LmGT2 that are glucose transport deficient and complemented with the L. Mexicana glucose transporter 2. Activity is measured by DNA content using SYBR green in vitro. The format is functional.
`O=C(NC1CCCCN(Cc2ccccc2O)C1)c1ccc(-c2ccccc2)cc1` (stereo unspecified): the inhibition was determined as 2.4%.

Regarding `Cc1cc(NC2CCN(Cc3ccccc3)CC2)nc(NCCCCc2ccccc2)n1`, the inhibition worked out at 4.87%.

Consider `ON=C1CCc2cc(-c3[nH]c(-c4cccc(OCCNCc5ccc(F)cc5)c4)nc3-c3ccncc3)ccc21`, for which the inhibition was 10.8%.

`COc1ccc2c(NN=Cc3cccc(F)c3)ccnc2c1`: the inhibition was 4.14%.

Regarding `COc1ccc(NC(=O)C2c3ccccc3C(=O)N(C3CCCC3)C2c2cccs2)c(OC)c1` (stereo unspecified), the inhibition was -1.93%.

For `c1cc(CN2CCN(c3ccncc3)CC2)cc(-c2ccc(-c3nc4ccccc4[nH]3)cc2)c1`, the inhibition was found to be 2.65%.

With `Cc1ccc(CON2C(N)=NC(N)=NC2(C)C)c(Cl)c1.Cc1ccc(CON2C(N)=NC(N)=NC2(C)C)cc1Cl`, the inhibition was found to be 1%.

Turning to `O=C(Nc1cccc(Cl)c1Cl)N1CCc2cc3nccc(N4CCN5CCC[C@H]5C4)c3cc21`, the inhibition amounted to 3.39%.

In the case of `CC(C)Cc1cn(-c2nc(-c3nc4ccccc4[nH]3)cs2)c2ccncc12`, the inhibition came out at 3.29%.

With `COc1ccc(NC(=O)c2ccc3cc4ccccc4cc3c2)cc1N1CCN(C)CC1`, the inhibition turned out to be 0.74%.

As for `O=C(COc1ccccc1)NC1CCN(c2ccnc3cc(Cl)ccc23)C1` (stereo unspecified), the inhibition worked out at 1.75%.

As for `O=C(/C=C/c1cccc(Br)c1)NCCCCCN1CCC(c2c[nH]c3ccccc23)CC1`, the inhibition is 5.42%.

Take `COc1cc(Cc2cnc3nc(N)nc(N)c3c2C)cc(OC)c1OC`: the inhibition came out at 1.69%.

Consider `COc1ccc2ncc(F)c(CCN3CC(O)C(CNCc4ccc5ccccc5c4)C3)c2n1` (stereo unspecified), for which the inhibition was determined as 6.63%.

Consider `COCCN1CCN(Cc2ccc(-c3ccc(-c4nc5cc(F)ccc5[nH]4)cc3)cc2)CC1`, for which the inhibition was 0.87%.

On to `CCCNC[C@@H](O)[C@H](Cc1ccccc1)NC(=O)c1cc2c3c(c1)c(CC)cn3CCS(=O)(=O)N2C`, for which the inhibition turned out to be 0.44%.

Regarding `CCN(CC)CCNC(=O)c1ccc(Nc2ncc([N+](=O)[O-])c(Nc3ccccc3OC)n2)cc1`, the inhibition worked out at 3.73%.

In the case of `CCCCCCOc1ccc(/C(N)=N\Cc2ccccc2)c2c1CCCC2`, the inhibition is 0.11%.

Turning to `C[C@@H](C(=O)N1CCOCC1)N1CC[C@H](NS(=O)(=O)c2ccc3ccnc(N)c3c2)C1=O`, the inhibition was -4.28%.

Turning to `Cc1cccc2nc(-c3cccc(-c4cccc(NC(=O)Cc5c[nH]cn5)c4)c3)[nH]c12`, the inhibition worked out at 2.94%.

In the case of `CNC(=O)c1cnc(Nc2ccc(OCC(O)CN(C)C)cc2)nc1Nc1cccc([N+](=O)[O-])c1` (stereo unspecified), the inhibition turned out to be 3.56%.

On to `O=C(/C=C/c1ccc(Cl)c(Cl)c1)NC1CCN(CCCNC(=O)c2cccc(Cl)c2)CC1`, for which the inhibition stood at 7.01%.

Turning to `CCOc1ccc(Nc2cc(C)nc(Nc3ccc(OCC)cc3)n2)cc1`, the inhibition worked out at 1.02%.

`O=C(Nc1cccc(-c2cccc(-c3ccc(F)cc3)n2)c1)c1ccc([N+](=O)[O-])o1`: the inhibition is 1.35%.

For `COc1ccccc1C1CCN(C2CCC(NC(=O)/C=C/c3ccc(C(F)(F)F)cc3F)CC2)CC1` (stereo unspecified), the inhibition is -0.44%.

Consider `Cc1cc(Nc2ccc(Cl)cc2)n2nc(C(F)(F)F)nc2n1`, for which the inhibition worked out at 0.13%.

These data come from ChEMBL document CHEMBL3433997, “St. Jude Leishmania screening dataset” (2016).
